In PubChem BioAssay (NCI):
Compounds without any hit were thinned out: in the full panel of roughly 79,000, 15% have a hit. Rule as the data show it: active = growth inhibition above about 70%; inactive = the rest.

What was measured:
[1] = NCI Yeast Anticancer Drug Screen. Data for the rad50 strain (AID 155);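 also: 0% = growth of vehicle-only cultures of the same strain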; details: S. cerevisiae rad50 strain growth inhibition; at 50.0 µM; hits give high values
Method in brief: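 Vehicle-treated cultures provide the reference for the growth inhibition reported for compound-exposed, repair-deficient yeast.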

[2] = NCI Yeast Anticancer Drug Screen. Data for the mec2-1 strain (AID 157); details: S. cerevisiae mec2-1 strain, at 50.0 µM, hits give high values
Method in brief: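 Vehicle-treated cultures served as reference for growth inhibition of compound-exposed mec2-1 yeast.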

[3] = NCI Yeast Anticancer Drug Screen. Data for the sgs1 mgt1 strain (AID 161);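 also: 0% = growth of cultures given vehicle only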; details: S. cerevisiae sgs1 mgt1 strain, at 50.0 µM, hits give high values
Method in brief: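 Mutant yeast exposed to compound; growth scored against vehicle-only wells.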

[4] = NCI Yeast Anticancer Drug Screen. Data for the cln2 rad14 strain (AID 165);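 also: 0% = growth equal to vehicle treated cultures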; details: S. cerevisiae cln2 rad14 strain, at 50.0 µM, hits give high values
Method in brief: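 Each compound was tested on cln2 rad14 yeast. Inhibition of growth was calculated against vehicle-exposed controls.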

[5] = NCI Yeast Anticancer Drug Screen. Data for the bub3 strain (AID 167); details: S. cerevisiae bub3 mutant strain, at 50.0 µM, hits give high values
Method in brief: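 Mutant yeast screening strain plus compound; vehicle-treated cultures serve as the 0% inhibition reference.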

[6] = NCI Yeast Anticancer Drug Screen. Data for the mlh1 rad18 strain (AID 175); details: S. cerevisiae mlh1 rad18 strain growth inhibition; at 50.0 µM; hits give high values
Method in brief: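 Vehicle-treated cultures served as the reference for growth inhibition in a yeast strain carrying DNA damage repair alterations exposed to each compound.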

Measured: growth inhibition

NC(=O)[C@H]1CC2CCC1C2 (stereo not given in full)
inactive: [1] 6.75% | [2] -1.75% | [3] 3.4% | [4] 5% | [5] 11.3% | [6] 6%

Cc1ccc(S(=O)(=O)OC(c2ccccc2)C(F)(F)F)cc1 (stereo not given)
inactive: [1] -4.05% | [2] -15.6% | [3] -7.2% | [4] 6.9% | [5] 2.9% | [6] 2.85%

Brc1ccccc1C(Nc1nncs1)Nc1nncs1
inactive: [1] 6.6% | [2] -4.35% | [3] -10.7% | [4] -3.1% | [5] -0.25% | [6] 8.35%

O=C1CSC(c2c[nH]c3ccccc23)N1c1cccc([N+](=O)[O-])c1 (stereo not given)
inactive: [1] -61.2% | [2] -39.5% | [3] -59.9% | [4] -0.7% | [5] -59% | [6] -39%

CC(=O)C1=CCC2[C@H]3CC=C4C[C@H](O)CC[C@@]4(C)C3CC[C@@]12C (stereo not given in full)
inactive: [1] 21.2% | [2] 55.2% | [3] 49.8% | [4] 17.9% | [5] 58.6% | [6] 37.7%

CCN(CC)CCOC(=O)c1ccc(NC(=O)OCCC(C)(C)CCOC(=O)Nc2ccc(C(=O)OCCN(CC)CC)cc2)cc1
inactive: [1] 6.85% | [2] -18.4% | [3] -9.25% | [4] -23.6% | [5] 8.25% | [6] 16.2%

COc1ccccc1C/C(=N/O)c1ccccc1OC
inactive: [1] 3.65% | [2] -2.8% | [3] 14.1% | [4] 15.6% | [5] -3.8% | [6] 4.35%

CC(C)Cc1ccc(OC(=O)Nc2ccccc2)cc1
inactive: [1] -7.5% | [2] -1.6% | [3] -2.9% | [4] -3.4% | [5] -13.5% | [6] 2.05%

CCOC(=O)C1(C(=O)OCC)CCCCC1=O
inactive: [1] 13.2% | [2] -15.2% | [3] -22.9% | [4] 11.2% | [5] -46.6% | [6] -1.1%

COC(=O)c1c(C(=O)c2ccccc2)nnn1-c1cccc(C(F)(F)F)c1
inactive: [1] -14.1% | [2] -32.7% | [3] -19% | [4] -3.85% | [5] -28.7% | [6] 0.35%

CC(C)=NNC(=O)c1ccc([N+](=O)[O-])cc1
inactive: [1] 9.35% | [2] 0.95% | [3] 2.1% | [4] 5.1% | [5] 3.65% | [6] 10.4%

CC(=O)/C(=N\N=C(N)N)c1ccccc1
inactive: [1] -25.4% | [2] -28.8% | [3] -19.6% | [4] 19.8% | [5] 18.1% | [6] 4.5%

C=C(C)CNCC(=C)C
inactive: [1] 35.3% | [2] 14.1% | [3] -8.25% | [4] -16.8% | [5] 17.9% | [6] 21.6%

Cc1cc[n+](CC(=O)CCc2ccc(C(=O)C[n+]3ccc(C)cc3)cc2)cc1
inactive: [1] 41.1% | [2] -1.85% | [3] 34.3% | [4] -6.4% | [5] -3.95% | [6] 11.1%

O=C1ON=C2C3CC4CC12CC1(C3)C(=O)ON=C41
inactive: [1] -3.05% | [2] -6.45% | [3] -3.8% | [4] -1.9% | [5] -12.1% | [6] -19.8%

O=C(/C=C/c1ccc(O)cc1)c1ccc(Cl)cc1
inactive: [1] -17.7% | [2] -22.9% | [3] -18.6% | [4] -36.9% | [5] 20.4% | [6] -16.4%

O=C(O)c1ccc(C2C(=O)N[C@@H]3CCC[C@H]23)cc1 (stereo not given in full)
inactive: [1] -33% | [2] -5.75% | [3] -22.1% | [4] 6.05% | [5] -12.9% | [6] -32.1%

O=C1CCCC/C1=C/c1ccccc1
inactive: [1] 6% | [2] 18.9% | [3] -3.3% | [4] -19.1% | [5] -11.9% | [6] 8.05%

C=C(CC(O)c1ccccc1)C(=O)Nc1ccccc1OC (stereo not given)
inactive: [1] 25.9% | [2] 0.45% | [3] 13.3% | [4] 1.25% | [5] 6.3% | [6] 4.1%

CN(C)c1ccc(Cc2c[nH]c3ccccc3c2=O)cc1
inactive: [1] 8.4% | [2] 12.8% | [3] 18.8% | [4] 12.2% | [5] 25.1% | [6] 9.65%
